Results from ChEMBL document CHEMBL3988442, “University of Dundee, Small-Polar-MMV Screening Library” (2021).
Among all 48,000 compounds or so, about 13,000 (27%) showed an effect of 50% or more. The list shows a part of the results.

These compounds were tested on Wolbachia pipientis (assay: Anti-Wolbachia Cell-Based Screen). Conditions: 5 µM.
Type: functional
Design: scale not given: in the data most compounds retested in dose-response had high values

Structure (SMILES)	Percent Effect
CC(C)CNC(=O)CSc1nnc(OC(C)C)s1	1.156%
Cl.c1cnc2[nH]c(C3CCCNC3)c(CN3CCCOCC3)c2c1 (configuration not stated)	94%
O=C1CC(c2ccc(C(=O)O)cc2)c2ncn(-c3cccnc3)c2N1 (configuration not stated)	-9.053%
CCc1ccc(C(NC(=O)CCS(C)(=O)=O)C(C)(C)C)o1 (configuration not stated)	18.74%
Cc1ccc(C(C(=O)NC(C)(C)CN2CCCC2)N(C)C)cc1 (configuration not stated)	96.39%
CC(C)(O)c1cn(C2CCN(C(=O)CCc3ccncc3)CC2)nn1	-4.68%
O=C(c1cscn1)N1C[C@@H]2[C@@H](C1)OCC(=O)N2CC1CCCC1	-7.986%
Cc1cc(N2CCC(n3cc(CCCO)nn3)CC2)ccn1	1.957%
CN1C[C@]2(CC[C@@H](C(=O)O)CC2)Oc2ccccc2C1=O	130.9%
CCOCCC(=O)N1C[C@H]2CC[C@@H]1CN(c1ncccn1)C2	22.34%
Cc1ccc(-c2cn[nH]c2C2CCCN(c3ncccn3)C2)cc1 (configuration not stated)	-14.2%
CCc1nccn1CCC(=O)N1CCN(c2ccccc2C)CC1C (configuration not stated)	0.5766%
CCC(CC)CNC(=O)N(C)C(C)c1ccccn1 (configuration not stated)	-0.07078%
Cc1cc(NC(=O)N2CCN(c3nc(C)c(C)s3)CC2)no1	-7.587%
NC(=O)C1CCN(CCc2ccc(NCc3cccnc3)cc2)CC1	-10.11%
Cc1ccc(NC(=O)NCC(c2cnn(C)c2)N(C)C)c(C)c1 (configuration not stated)	-2.112%
O=c1[nH]nc(CCCN2CCOCC2)n1-c1ccc(F)cc1F	93.86%
NS(=O)(=O)N1CCc2ccc(NC(=O)Cc3ccccc3F)cc21	-18.89%
Cn1c(=O)[nH]c(=O)c2cc(C(=O)N3CCCC3C3CCCC3)cnc21 (configuration not stated)	9.231%
C=C(C)COc1ccccc1CNC(CC)c1ccnn1C (configuration not stated)	-26.14%
COc1cccc(CN(Cc2ncc[nH]2)Cc2ccco2)c1.O=C(O)CC(O)(CC(=O)O)C(=O)O	114.4%
CCCN1C(=O)C2(CCCCC2)NC1c1c[nH]nc1-c1cccnc1 (configuration not stated)	-6.37%
CCNC(=O)C1CCN(Cc2csc(-c3ccc(C)o3)n2)CC1	8.641%
COc1cccc(CN2CCC(CO)(Cc3ccc(Cl)cc3)CC2)c1O	-4.953%
COCc1cc(CNc2cnn(CC(F)F)c2)ccc1OC	109.5%
c1cncc(CNC2CCc3ncnn3C2)c1 (configuration not stated)	100.1%

Structure (SMILES)	Percent Effect
CCOc1ncnc2c1CCN(C(=O)CN(C)C)CC2.O=C(O)C(F)(F)F	-0.06996%
CC(=O)Nc1nc(CN2CCCC2Cn2cncn2)cs1 (configuration not stated)	-0.3919%
CCN(Cc1cc(-c2ccccn2)no1)C1CCS(=O)(=O)C1 (configuration not stated)	-17.52%
CN(C)c1ncc2c(n1)C1(CCN(Cc3ccccc3F)C1)COC2.O=C(O)C(F)(F)F (configuration not stated)	-3.722%
O=C(CCn1ccc2ccc(Br)cc21)/N=c1\[nH]nc(C2CCCO2)s1 (configuration not stated)	100.3%
Cc1cnn(CC2CCCN2C(=O)c2cccc(F)c2F)c1 (configuration not stated)	121.1%
CNC(=O)C1(c2cnccn2)CCCN1C(=O)c1ccccc1F (configuration not stated)	99.27%
CCOC(=O)N1CCN(C(=O)C(C)n2ccnc2C(C)C)CC1 (configuration not stated)	-18.05%
COCc1cc(O)nc(C2CCCN(Cc3ccc(F)cc3)C2)n1 (configuration not stated)	105.5%
O=C(COCc1nc(-c2ccncc2)no1)N1CCCCCC1	-13.27%
CC1CCCN(Cc2ccc(OCc3nccn3C)cc2)C1 (configuration not stated)	64.75%
CC(C)N(C)Cc1nnc2n1CCN(Cc1ccncc1)CC2.O=C(O)C(F)(F)F.O=C(O)C(F)(F)F.O=C(O)C(F)(F)F	-8.532%
O=C(CC1CC1)N1CCC2(CC1)CN(c1cccnc1)C(=O)CO2.O=C(O)C(F)(F)F	86.93%
CN(C)c1ccc(C(=O)N2CCCCC2CC(N)=O)c(F)c1 (configuration not stated)	-10.13%
Cc1ccc(CN(Cc2ccccn2)C(=O)[C@H]2CC[C@@H](N)C2)s1	-33.4%
O=C(NCCNc1ncccn1)c1ccc(-c2ccco2)[nH]c1=O	7.88%
O=C(NCc1cc(=O)n2c(n1)CN(CC1CC1)CCC2)c1ccsc1.O=C(O)C(F)(F)F	88.56%
Cc1cccc(C(C(=O)NC(C)(C)CN2CCOCC2)N(C)C)c1 (configuration not stated)	112.8%
CCOCc1ccccc1NC(=O)NC1CCN(c2ccccc2)C1 (configuration not stated)	9.486%
Cn1c(C(=O)N2CCOCC2)nc2c1CCN(c1ncccn1)C2	-2.522%
c1cncc(O[C@H]2COCCN(C3CCC3)C2)c1	-11.18%
COc1cc(CNc2nc3c(c(=O)[nH]2)CCNC3)cc(OC)c1OC	-8.828%
CCN(Cc1ccoc1)C(=O)NC1CCN(CC2CCCC2)CC1	-1.692%
Cc1cccc(C2(CNC(=O)CCNS(C)(=O)=O)CCCC2)c1	4.767%
O=C1NCCO[C@H]2CN(C(=O)Cc3ccco3)CC[C@@H]12	-15.97%
O=C(NCC1CC1)[C@@H]1CC[C@@H]2[C@@H](CCN2Cc2ccc(F)c(F)c2)O1.O=C(O)C(F)(F)F	110.1%

Structure (SMILES)	Percent Effect
CCn1ccnc1CN1CCN(CCOc2ccccc2OC)CC1	1.541%
Cc1ncccc1NC(=O)[C@H]1C[C@@H]2CCN(Cc3ccsc3)C[C@H]2O1.O=C(O)C(F)(F)F.O=C(O)C(F)(F)F	-7.023%
Cc1cc(C(C)NC(=O)CCN2C(=O)c3ccccc3C2=O)c(C)o1 (configuration not stated)	-2.425%
CCc1cn[nH]c1C1CCCN(C(=O)c2cc(C#N)c(=O)[nH]c2C)C1 (configuration not stated)	-3.715%
CCn1c(CN2CCOC(Cn3cncn3)C2)nc2cc(F)ccc21 (configuration not stated)	8.019%
CNC(=O)[C@@]12CCCN(c3ncccn3)[C@@H]1CN(C(=O)NC(C)C)C2	-11.1%
CN(C)CCNC(=O)c1ccc(OC2CCN(C(=O)CO)CC2)c(Cl)c1	12.3%
O=C(CNC(=O)N1CCc2c([nH]c3ccc(Cl)cc23)C1)N1CCOCC1	10.93%
O=C(NS(=O)(=O)c1ccc2c(c1)OCCO2)c1ccc(Br)cc1F	-2.402%
Cc1cccc(CNCc2ccc(NC(=O)NC(C)C)cc2)c1	97.74%
Cc1ccc(C)c(CC(=O)NC2CCS(=O)(=O)CC2)c1	-1.123%
O=C(C1CCS(=O)(=O)CC1)N1C[C@H]2CC[C@@H]1CN(Cc1ccccc1)C2	-12.98%
CCn1ccc2cc(NC(=O)CC3CCCO3)ccc21 (configuration not stated)	3.531%
CSCC(C)(O)CNC(=O)c1cccc(Cl)c1Cl (configuration not stated)	-18.01%
O=C(CCCc1ccccn1)N1CCSC2(CCCCC2)C1	-12.36%
Cc1ccc(-c2cn3c(n2)CO[C@@H](CNCc2cccnc2)C3)cc1	0.839%
Cc1cc(C)c(CNC(=O)NCc2nnc3n2CCCCC3)c(=O)[nH]1	-9.467%
Cc1cc(C(=O)O)ccc1NS(=O)(=O)c1c(C)nn(C(C)C)c1C	-9.87%
NC(=O)C1CCN(CCc2ccc(NC(=O)C3CCC3)cc2)CC1	-0.7709%
CCN(CC)C(=O)[C@@H]1C[C@@H](NC(=O)c2cccc(N(C)C)c2)CN1C	-6.856%
Cc1cccc(CC(=O)N2CCCC(c3n[nH]c4nccnc34)C2)c1 (configuration not stated)	102.4%
Cc1nc(CN2C(=O)COC3(CCN(C)CC3)C2C)cs1.O=C(O)C(F)(F)F (configuration not stated)	127.2%
CNS(=O)(=O)CC(=O)N(Cc1ccccc1)c1ccc(C)cc1	-6.093%
N#Cc1ccc(N2CCC3(CC2)CC(Oc2cccnc2)CO3)cc1.O=C(O)C(F)(F)F (configuration not stated)	18.7%
O=C(c1ccc(S(=O)(=O)NC2CCC2)cc1)N1CC[C@H]2CNC[C@H]21	-0.3981%
CCc1nc(C)cc(NC(C)C(=O)Nc2cc(F)ccc2C)n1 (configuration not stated)	4.426%

Structure (SMILES)	Percent Effect
Cc1ccc(CN(CCCN2CCOCC2)Cc2cnn(C)c2)o1.O=C(O)CC(O)(CC(=O)O)C(=O)O	97.82%
N#Cc1nccnc1NC1CCN(c2ccccc2OC(F)F)C1 (configuration not stated)	9.423%
O=C(Nc1ncn(CC(=O)N2CCCCCC2)n1)C1CCCO1 (configuration not stated)	-2.557%
O=C(C[C@H]1[C@H]2CN(Cc3ccc(F)cc3)C[C@@H]12)N1CCCC1.O=C(O)C(F)(F)F	-45.89%
O=C(NCC1CC1)[C@@H]1CC[C@@H]2[C@@H](CCN2CCOCc2ccccc2)O1	-46.75%
Nc1nccc(C2CCCN(CC3CC3)C2)n1 (configuration not stated)	142.8%
CC(C)n1cnnc1CN(C)CC1CCCNC1 (configuration not stated)	-3.149%
CC(C)C1CN(C(=O)c2ccncc2)CCS1 (configuration not stated)	-8.547%
CCN(C(=O)NCCc1ccc(C)cc1C)C(C)CS(C)(=O)=O (configuration not stated)	-11.16%
Cc1cnn(CC2CCCN2C(=O)c2ccccc2-n2cnnn2)c1 (configuration not stated)	114.3%
Nc1nc(Cn2ccnc2-c2cc(CN3CCCC3)cs2)cs1	4.037%
CC1c2cc(F)ccc2CCN1C(=O)c1[nH]c(=O)[nH]c(=O)c1N (configuration not stated)	103.3%
CN(C)CCO[C@H]1C[C@@H](O)C12CCN(c1ncccc1Cl)CC2	-1.379%
COCC(O)CN1CCC(=O)N(CC2CC2)Cc2ccccc21 (configuration not stated)	108.3%
Cc1ccc(CN2CCC[C@]3(C(=O)O)CN(C)C[C@@H]3C2)s1.O=C(O)C(F)(F)F.O=C(O)C(F)(F)F	119.8%
CN(C)Cc1ccccc1CN(C)C(=O)c1ccoc1	83.07%
CCN(Cc1ccoc1)c1ncc(S(N)(=O)=O)s1	-17.75%
N#Cc1ccc(F)c(CN2CCCC2Cn2cncn2)c1 (configuration not stated)	0.2616%
Cn1nc(Cn2cccn2)c2c1CN(C1CCOC1)C2.O=C(O)C(F)(F)F (configuration not stated)	-10.84%
O=C(C1CN(c2ncc(F)cn2)CC12CCOCC2)N1CC=CC1.O=C(O)C(F)(F)F (configuration not stated)	-11.35%
COc1ccccc1CN1CC[C@H]2C[C@@H](C(=O)N3CCCC3)O[C@H]2C1.O=C(O)C(F)(F)F	2.639%
CCn1nc2c(cc1=O)CN(c1nc3ccccc3s1)CC2	17.49%
CCc1nccn1C1CCCN(C(=O)c2cc[nH]n2)C1 (configuration not stated)	5.506%
Cc1ccn2ncc(C(=O)N3CCCC(c4noc(C)n4)C3)c2n1 (configuration not stated)	1.825%
